Test results published in PubChem BioAssay AID1476 (National Center for Advancing Translational Sciences (NCATS), 2009).
Several values for one entry are separate records, joined by “and”; a condition that tells them apart may be missing. Equal entries are not always repeated. The campaign covered roughly 200,000 compounds. About 4,500 (2.2%) were called active. Not shown: some 12% with an inconclusive outcome. What follows is part of a selection rich in actives, with near analogues and random picks from the rest. Unmarked numbers belong to inactive results. Calls come from the whole dose curve; as a rule, active = well fitted inhibition curve with a large enough effect; inconclusive = small, poorly fitted or top-dose-only effect, or effect the other way; inactive = flat fitted curve, though single readings scatter.

Target: Cruzipain (Trypanosoma cruzi) (UniProt P25779)
Sequence (P25779 123-467 limits assumed): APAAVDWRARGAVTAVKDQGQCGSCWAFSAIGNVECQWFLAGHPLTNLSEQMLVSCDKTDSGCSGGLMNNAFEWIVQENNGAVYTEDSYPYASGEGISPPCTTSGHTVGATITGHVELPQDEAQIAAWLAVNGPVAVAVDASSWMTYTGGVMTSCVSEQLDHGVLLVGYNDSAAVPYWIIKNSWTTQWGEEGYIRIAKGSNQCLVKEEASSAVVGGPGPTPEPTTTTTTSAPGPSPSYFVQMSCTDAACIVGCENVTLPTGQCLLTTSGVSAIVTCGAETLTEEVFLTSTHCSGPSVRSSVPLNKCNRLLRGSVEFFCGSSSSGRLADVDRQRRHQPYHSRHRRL
Assay: qHTS Assay for Promiscuous and Specific Inhibitors of Cruzain (without detergent); note: nearly all actives have a fitted effect of over 40% in size
Conditions: purified cruzain, Z-FR-AMC fluorescence, no detergent
Experimental: Cruzain is a cysteine protease from the tropical parasite Trypanosoma cruzi. Dual qHTS experiment was performed against the NCGC compound collection in order to 1) identify novel inhibitors of the enzyme and 2) profile the compound collection for promiscuous inhibitors operating via colloidal aggregation (by performing detergent-free and detergent-containing comparison screens). Cruzain was assayed by the use of fluorogenic coumarin-based substrate Z-FR-AMC: proteolytic cleavage releases AMC, whose fluorescence is measured at 360 nm excitation and 450 nm emission. Purified cruzain was supplied by the labs of Prof. James McKerrow and Brian Shoichet, UC San Francisco.
This assay had 0.00005% Triton X-100 concentration. See also releated assay "qHTS Assay for Promiscuous and Specific Inhibitors of Cruzain (with detergent)" with 0.01% Triton X-100.
See following references for additional details:
Assay Provider: Shoichet, Brian; University of California, San Fancisco
Screening Center PI: Austin, C.P.
Screening Center: NIH Chemical Genomics Center [NCGC]
Buffer: 100 mM Sodium Acetate, pH 5.5, 5 mM DTT, Triton X-100 concentration: 0.01%.
Buffer in columns 3 and 4 as negative control (no enzyme).
Substrate solution: 2 uM final concentration of Z-FR-AMC (catalog number I-1160, Bachem) dispensed throughout the plate.
Enzyme: 1.5 nM Cruzain final concentration in columns 1, 2, 5-48. Column 1 is neutral (100% activity). Column 2 contained titration of covalent inhibitor K11777, starting concentration 1 mM, then 1:2 dilution in duplicate).
Three uL of enzyme or buffer were dispensed to 1536-well Greiner black solid bottom plates. Compounds and controls (23 nL) were transferred via Kalypsys PinTool. The plates were incubated for 15 min at room temperature, and then 1 uL of substrate solution was added to start the reaction. The plates were immediately transferred to and read 4 times every 30 seconds for 2 min on ViewLux High-throughput CCD imager (Perkin-Elmer) using 360 nm excitation and 450 nm emission fluorescence protocol. The fluorescence intensity difference between the third and the first time points (time lapse of 60 seconds) was used to compute reaction progress.
Potency is the fitted concentration of half-maximal effect.

SMILES | Potency | max response, negative = inhibition
CC1(C)CC(=O)c2c(n(S(=O)(=O)c3ccccc3)c3ccc(NS(=O)(=O)c4ccccc4)cc23)C1 | 31.6 µM (active) | 
Cc1ccc(C)c(Cn2c(C)c(CNCc3ccc(F)cc3)c(C(=O)O)c2C)c1 |  | 16.1%
COc1ccc(Cn2ccnc2SCC(=O)NCc2ccco2)cc1 |  | -5.79%
Cc1noc(/C=C/c2ccco2)c1S(=O)(=O)N1CCC(C(=O)N2CCc3ccccc32)CC1 | 15.8 µM (active) | 
CCS(=O)(=O)N1CCc2cc(C(=O)N3CCN(c4ccccc4OC)CC3)ccc21 |  | -11.9%
CC(C(=O)Nc1ccc(Cl)cc1Cl)N1CC=C(c2ccccc2)CC1 (centres undefined) |  | 3.73%
CCn1c(SCC(=O)N/N=C/C=C/c2ccccc2[N+](=O)[O-])nnc1-c1ccccc1 |  | -1.88%
O=C1OCCN1C(=O)[C@H]1[C@H](c2ccc(F)cc2)C(c2ccccc2)=NN1c1ccc(Br)cc1 | 22.4 µM (active) | 
Cc1ccc(-n2c(C)cc(/C=N/Nc3ccc([N+](=O)[O-])cn3)c2C)c(C)c1 | 3.98 µM (active) | 
O=C(Nc1c2c(nc3ccccc13)CCCC2)c1ccccc1Br |  | 6.61%
CCOC(=O)c1c(NC(=O)/C=C/c2ccco2)sc(C)c1C |  | -4.04%
O=C(CSc1nnc(Nc2ccccc2)s1)Nc1cccnc1Cl |  | -18%
Cc1ccc2nc(CNC(=O)c3ccccc3)[nH]c2c1 |  | 6.98%
Cc1ccc2c(c1)N(C(=O)Nc1ccc(Br)cc1F)CCO2 |  | 5.17%
COc1ccc(Oc2coc3cc(OC(=O)c4cncc(Br)c4)ccc3c2=O)cc1 |  | -23.9%
CCOC(=O)N1CCN(Cc2oc(CO)cc(=O)c2O)CC1 | 1.58 µM (active) | 
CCc1cc(C(N)=O)c(NC(=O)c2ccc(OC)cc2)s1 |  | -3.04%
CC1Cc2ccccc2N1C(=O)c1cc2sccc2n1Cc1ccccc1 (centres undefined) | 25.1 µM (active) | 
CCc1nn(CC(=O)N2CCN(c3cccc(C(F)(F)F)c3)CC2)c(=O)c2cc3occc3n12 |  | -20.3%
COc1cccc(CNc2nccn(-c3ccc(OC)c(OC)c3)c2=O)c1 |  | 4.88%
CSCCC(NS(=O)(=O)c1ccc2c(c1)oc(=O)n2C)C(=O)NCc1ccccc1 (centres undefined) |  | -13%
CN1C(=O)c2ccccc2Sc2ccc(NC(=O)Cc3ccc(Cl)cc3)cc21 |  | 14.1%
O=C(Nc1ccc(F)cc1F)c1ccc2c(=O)n3c(nc2c1)CCCCC3 |  | -3.34%

SMILES | Potency | max response, negative = inhibition
CCC(=O)N1c2ccccc2CC1C(=O)N1CCN(c2ccccc2)CC1 (centres undefined) |  | 7.34%
CCOC(=O)CNC(=O)c1cc2c(=O)n3cccc(C)c3nc2s1 |  | -17.8%
C=CC(=O)c1ccc2ccccc2c1 | 2.51 µM (active) | 
CCCCn1c(=N)c(S(=O)(=O)c2ccccc2)cc2c(=O)n3cccc(C)c3nc21 |  | 14.5%
COC(=O)c1ccc(CSc2ccccc2C)o1 |  | -6.13%
O=C(Nc1nc(-c2ccc3c(c2)OCO3)cs1)c1ccncc1 |  | -29.2%
CCOc1ccc(CNC(=O)c2ccc3c(c2)nnn3C2CCCC2)cc1 |  | -5.67%
N#CC1=C(SCc2ccc(C#N)cc2)N=C(N)C(c2nc(-c3ccccc3)cs2)C12CCCCC2 (centres undefined) | 10 µM (active) | 
CN(C)c1ccc(-n2cccc2/C=C2/SC(=Nc3ccc(F)cc3)NC2=O)cc1 | 10 µM (active) | 
CCOC(=O)c1sc(=S)n(-c2cccc(OC)c2)c1N |  | -7.85%
Cc1ccc(-c2cc(C(=O)N/N=C/C=C/c3ccco3)c3ccccc3n2)cc1C | 25.1 µM (active) | 
CCOc1ccc(CNC(=O)CCC(=O)N2CCSc3ccccc32)cc1 |  | 1.55%
Cc1ccc2nc(NC(=O)c3nc(SCc4ccccc4F)ncc3Cl)sc2c1 |  | 16.1%
COc1ccc(-c2c(C)nn3c(N4CCC(C(=O)NCCC(C)C)CC4)cc(C)nc23)cc1OC |  | 4.69%
Cc1oc(-c2ccccc2F)nc1CN1CCC(C(=O)NCCc2ccc(Cl)cc2)CC1 |  | 1.36%
O=C(NC(=S)Nc1cc(C(F)(F)F)ccc1N1CCOCC1)c1ccc(-c2cccc(Cl)c2)o1 | 10 µM (active) | 
CCOc1ccc(NC(=O)CSc2c3c(nc4ccccc24)CCCC3)cc1 |  | 1.83%
Cc1ccc(F)cc1S(=O)(=O)N1CCC(c2nc3ccccc3s2)CC1 |  | -6.75%
COc1ccc(Cn2c(C(=O)O)c(CNCCc3cccs3)c3ccc(OC)cc32)cc1 |  | -3.19%
CCN(C(=O)CSc1nnc(C)n2c1cc1occc12)c1ccccc1 |  | -4.51%
c1ccc2c(c1)-c1ccccc1C2N1CC2CCC(CC2)C1 |  | 1.3%
O=C(CN1CCN(c2ccc(Cl)cc2)CC1)N1CCCC1 |  | -5.28%
Cc1ccc(NC(=O)C2CCCN2S(=O)(=O)c2cccc3cccnc23)c(C)c1 (centres undefined) |  | -5.43%

SMILES | Potency | max response, negative = inhibition
COc1cc(CN(CC2CCCO2)C(=O)c2ccccc2F)cc(OC)c1OC (centres undefined) |  | 17.1%
CCc1nn(CC(=O)N2CCN(c3cc(C)ccc3C)CC2)c(=O)c2cc3occc3n12 |  | 6.7%
COc1ccccc1CNC(=O)CCCCn1c(=O)c2ccccc2n(CC(=O)Nc2cc(Cl)ccc2C)c1=O |  | -2.88%
Cc1cc(C)cc(NC(=O)CSc2nc3nccnc3c(=O)n2CCc2c[nH]c3ccccc23)c1 |  | -2.15%
CCOc1cccc(C(=O)Nc2cccnc2)c1 |  | 1.56%
Cc1cc(C)c2oc(-c3cccc(NC(=O)c4cccc(F)c4)c3C)nc2c1 |  | -10.4%
N#Cc1nc(N)nc(N(c2ccccc2)c2ccccc2)n1 | 1.58 µM (active) | 
Cc1ccc2c(=O)cc(C(=O)Nc3sc4c(c3C(=O)NCc3cccnc3)CCCC4)oc2c1 |  | -7.89%
CCOC(=O)Cn1c(=O)n(C2CCCCC2)c2nc(-c3cccc(OC)c3)nc(C(N)=O)c21 |  | -11%
CCc1ccc(S(=O)(=O)n2ccnc2)cc1 |  | 3.23%
COc1ccc(S(=O)(=O)N2CCN(c3ncnc4c(-c5ccccc5)nsc34)CC2)cc1 | 20 µM (active) | 
COc1ccc(-c2nnc(SC(=O)N3c4ccccc4Sc4ccccc43)o2)cc1 | 31.6 µM (active) | 
CC(=O)N1CCCc2cc(S(=O)(=O)N3CCC(C(=O)NC4CCCCC4)CC3)ccc21 |  | 8.72%
CC(C)Nc1nc(N(c2ccccc2)c2ccccc2)nc(-n2ccnc2)n1 |  | 11.1%
Cc1ccc(OCC(=O)Nc2ccc(OCc3cc(=O)n4c(C)csc4n3)cc2)cc1C |  | -9.52%
CCOc1ccc(S(=O)(=O)c2cn(Cc3ccc(OC)cc3)c3ccc(F)cc3c2=O)cc1 |  | 0.948%
COCCNC(=O)c1ccc2c(c1)N=C(C)c1cc(C)ccc1S2 |  | 12.7%
Fc1ccc(CN2CCc3nc(Nc4ccccc4)ncc3C2)cc1F |  | -18.7%
CCOC(=O)N1CCc2c(sc3c2c(=O)n(Cc2ccccc2)c(=O)n3CC(=O)Nc2cccc(C)c2)C1 |  | -13.3%
CC(=O)Nc1ccc(S(=O)(=O)N2CCN(c3ccccc3)CC2)cc1 |  | 4.93%
Cc1ccc(NC(=S)NC2CCCC2)cc1 |  | -5.53%
COc1ccc(-c2oc3cc(OC)ccc3c2C(=O)c2ccc(C#N)cc2)cc1 | 12.6 µM (active) | 
O=C1c2cccc(OCC(=O)N3N=C(c4cccs4)CC3c3ccc(F)cc3)c2CCN1Cc1ccccc1 (centres undefined) | 12.6 µM (active) | 

SMILES | Potency | max response, negative = inhibition
COc1cccc(C(=O)Nc2ccc(N3CCCC3)cc2)c1 |  | -20.3%
Cc1ccc(NC(=O)NC(C)c2c(-n3cccc3)sc(C)c2C)c(C)c1 (centres undefined) |  | -10.8%
Cc1cc(C)cc(NC(=O)CSc2nc(=O)n(CCN3CCOCC3)c3c2CCC3)c1 |  | -7.74%
CCOC(=O)c1ccc(NC2=CC(c3ccc(OCC)cc3)N(c3ccc(C(=O)OCC)cc3)C2=O)cc1 (centres undefined) |  | -9.29%
CCCOc1ccc(C(=O)Nc2ccc3oc(-c4cccc(Cl)c4Cl)nc3c2)cc1 |  | 7.94%
CCCCC(=O)Nc1nc(C)c(-c2csc(Nc3ccc(Cl)cc3)n2)s1 | 7.94 µM (active) | 
COc1ccccc1NC(=O)CCC(=O)N1CC(C)Oc2ccc(C)cc21 (centres undefined) |  | -1.12%
O=C(Nc1cccc(F)c1)c1ccc(S(=O)(=O)N2CCCC2)cc1 |  | 6.1%
Cc1cc(C)cc(NC(=O)CCCc2nc(-c3ccccc3Cl)no2)c1 |  | -8.67%
O=C(Nc1cccc([N+](=O)[O-])c1)c1ccc2c(c1)OCO2 |  | 4.82%
Cc1ccc(S(=O)(=O)c2c(COC(=O)c3cccc(Cl)c3)c(-c3ccccc3)nn2C)cc1 | 25.1 µM (active) | 
O=C(CC(c1cccs1)N1Cc2ccccc2C1=O)Nc1ccc(F)cc1F (centres undefined) |  | -15.6%
CCOc1ccc(NC(=O)C(=O)NCCc2csc3nc(-c4ccccc4F)nn23)cc1 |  | -1.02%
COc1ccc(S(=O)(=O)N(C)CC(=O)Nc2ccc3c(c2)OCCO3)cc1OC |  | -3.41%
O=C(O)Cc1ccc(-c2ccccc2)cc1 |  | -11.7% and 9.66%
Cc1ccc(-c2c3c(=O)n(C)c(=O)n(C)c3cn2-c2ccccc2O)cc1 |  | 12.7%
COCCOC(=O)C1=C(C)N=c2s/c(=C\c3cccs3)c(=O)n2C1c1cccs1 (centres undefined) |  | 14.7%
Cc1ccc(C(=O)COC(=O)C(Cc2c[nH]c3ccccc23)NC(=O)c2ccc(Br)cc2)cc1 (centres undefined) | 12.6 µM (active) | 
Cc1[nH]c2ccccc2c1C(=O)COC(=O)C(C)C |  | 3.26%
CCOC(=O)c1c(C)n(S(=O)(=O)c2ccc(C)cc2C)c2ccc(NS(=O)(=O)c3ccc(C)cc3C)cc12 | 1.58 µM (active) | 
